Compound activity deposited in PubChem by several laboratories.
ATG4B inh – blocks human ATG4B protease cleavage of LC3 substrate; Q9Y4P1; ATG4B cleavage of LC3-PLA2, NBD-HPC fluorescence, 1 h; inhibition, % at 8.33 µM; 340,000 tested, 0.51% active; AID 504462; in the data active = inhibition above about 40%
NadD block – NadD (S. aureus) enzyme inhibition. 360,000 tested, 0.78% active. purified NadD enzyme, colorimetric absorbance read-out. inhibition, % at 20 µM; in the data active = inhibition above about 26%
Calb FLC – C. albicans growth modulation with fluconazole; C. albicans CaCi-2 (fluconazole-resistant clinical isolate) + fluconazole, Alamar Blue growth, 48 h; AID 1979; growth inhibition, % (concentration not given with the values); 300,000 tested, 0.57% active;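 active = growth inhibition above about 58% in most replicates, limit read from the data, passing the limit was not always enough; inconclusive = exactly half the replicates above a set limit; inactive = most replicates below a set limit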;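 also: all wells also contain fluconazole at 8 µg/ml as a sub-toxic cotreatment; 0% = median of DMSO wells and 100% = median of geldanamycin control wells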
SUMO Mot1 rescue – SUMOylation pathway inhibition by Mot1-301 growth rescue | growth rescue, % at 18.8 µM | S. cerevisiae Mot1-301 growth rescue, ATP luminescence, 38.5C; percent above DMSO median, 100 means doubled | 320,000 tested, 1% active;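 active = every valid replicate shows activation above 250% relative to neutral control wells; inactive = the rest, any valid replicate at or below 250%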;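 also: OY570 slx delta 5 strain wells were the positive control but not used for scaling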
FAS-TE inh – inhibitors of human fatty acid synthase thioesterase domain | P49327 | recombinant FAS-TE, OMFH fluorogenic substrate, fluorescence endpoint | inhibition, % at 15 µM | 360,000 tested, 0.67% active | AID 602261;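 active = compounds whose normalised, plate-corrected inhibition of enzyme fluorescence in the single-dose primary screen is 50% or more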;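 also: 0% = DMSO with enzyme and 100% = substrate without enzyme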
NadD conf – NadD (S. aureus) inhibition, single concentration confirmation. shares compounds with NadD block. 2,000 tested, 13% active. inhibition, % at 20 µM. purified S. aureus NadD, colorimetric enzyme assay; in the data active = inhibition mostly above about 42%, no sharp cut-off; inactive = mostly below about 42%
An asterisk follows results filed as active; ? = inconclusive; / = no result given. An excerpt weighted towards active compounds, which were near 3.1% of everything screened.

SMILES	ATG4B inh	NadD block	Calb FLC	SUMO Mot1 rescue	FAS-TE inh	NadD conf
O=C(Nc1ccc(S(=O)(=O)Nc2ncccn2)cc1)c1nn(Cc2ccccc2)c(=O)c2ccccc12	4.0	33.6*	0.8	67.0	2.8	35.4
N#C/C(=C\Nc1ccc2cn[nH]c2c1)c1nc(-c2ccc(Cl)cc2)cs1	0.4	40.0*	10.9	17.4	-13.3	3.3
Cc1ccc(Nc2nc(-c3sc(NC(=O)c4ccco4)nc3C)cs2)cc1	8.0	33.0*	2.3	-1.8	6.7	40.9
NC(=S)NN=C1c2cc(Cl)ccc2-c2c1cc(Cl)cc2[N+](=O)[O-]	2.1	35.2*	/	/	15.3	4.7
O=C(Nc1ccc2oc(-c3cccnc3)nc2c1)c1ccc2c(c1)OCCO2	7.3	33.1*	2.8	17.5	-12.8	2.8
Cc1ccc(NC(=S)/N=C(\N)Nc2nc(C)c3cc(C)ccc3n2)c(C)c1	-8.6	11.1	-4.0	4.5	33.8	/
Nc1nonc1-n1nnc(C(=O)N/N=C/c2ccccc2)c1CN1CCc2ccccc21	-17.7	60.5*	-1.0	-8.1	9.2	43.1
Nc1nonc1-n1nnc(C(=O)N/N=C/C=C/c2ccccc2)c1CSC1=NCCS1	-1.8	32.1*	25.4	0.6	20.7	25.7
CN1CCn2cnc(C(=O)Nc3ccc(CNC(=O)OC(C)(C)C)cc3)c2C1=O	/	4.3	/	/	-5.4	/
C[C@H](CO)N1C[C@H](C)[C@@H](CN(C)Cc2ccc(Oc3ccccc3)cc2)Oc2cc(Br)ccc2S1(=O)=O	/	-0.3	/	/	17.5	/
COc1ccc(/C=C2\SC(=O)N(CCC(=O)Nc3ccc(S(=O)(=O)Nc4nccs4)cc3)C2=O)cc1	19.6	75.6*	-1.8	245.0	-2.8	60.0*
O=[N+]([O-])c1cc(S(=O)(=O)Nc2ccc(Cl)cc2)ccc1N/N=C/c1ccncc1	2.5	47.0*	0.6	-12.1	1.6	24.5
COc1ccc(CNC(=O)COC(=O)c2ccc(Br)cc2)cc1	-21.8	-3.3	-0.2	/	1.3	/
COc1ccc(-c2sc3cc(OC)c(OC)cc3c2-c2ccc(O)cc2)cc1	-8.3	7.7	/	-3.6	22.2	/
Cc1cccc(C)c1NC(=O)CSc1nnc(C2CCCCC2)o1	-2.7	4.1	-4.1	-7.9	-3.9	/
C/C=C\C=C/C(=O)Nc1cccc(C2=NOC3(C2)C[C@@H](C(N)=O)N(C(=O)/C=C/CC)C3)c1 (stereo not given in full)	-4.1	10.8	25.3	10.1	-5.6	/
Cc1ccccc1Nc1nc(-c2sc(NC(=O)c3ccco3)nc2C)cs1	13.5	32.4*	0.1	65.3	0.8	34.2
O=c1c2c(-c3ccco3)csc2nc(SCc2cn3cccnc3n2)n1-c1ccccc1	9.6	35.7*	-1.8	13.3	8.9	7.9
Cc1ccc(C)c(OCCC(=O)OCC(=O)Nc2ccc(Cl)cn2)c1	1.8	-7.7	1.5	-19.3	13.7	/
O=C(O)c1cccc(NC(=S)NC(NC(=O)c2cccc([N+](=O)[O-])c2)C(Cl)(Cl)Cl)c1 (stereo not given)	-8.7	64.4*	-13.1	-19.7	17.4	6.8
CCn1ncc(Br)c1C(=O)Nc1ccccc1OC	2.6	-3.8	-5.6	234.0	3.1	/
O=C(c1ccc(OCCN2CCCCC2)cc1)c1c(-c2ccc(O)cc2)sc2cc(O)ccc12	-7.1	33.0*	/	6.4	-21.1	-2.6
O=C(C[C@H]1C[C@H](C(=O)N2CCCCC2)[C@@]2(CCc3ccccc3)c3[nH]c4ccc(Cl)cc4c3CCN2C1=O)NCCCn1ccnc1	-9.6	30.6*	/	/	10.9	0.8
